Experimental data reported in publication PMC4336329 (PLoS ONE, 2015).
About 14,000 (4.5%) of roughly 310,000 compounds showed an effect of 50% or more. The effect is printed as a negative number. Shown is part of a subset that was picked to be rich in strong results.

Biological target: human ether-à-go-go-related gene (hERG) potassium channel (human, UniProt Q12809)
Test: primary screen, population patch clamp on CHO cells stably expressing hERG; higher = less effect of the substance
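Note: peak tail current of the secondary pulse compared with the same well before compound.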

human ether-à-go-go-related gene (hERG) potassium channel, sequence (Q12809 whole entry, looked up): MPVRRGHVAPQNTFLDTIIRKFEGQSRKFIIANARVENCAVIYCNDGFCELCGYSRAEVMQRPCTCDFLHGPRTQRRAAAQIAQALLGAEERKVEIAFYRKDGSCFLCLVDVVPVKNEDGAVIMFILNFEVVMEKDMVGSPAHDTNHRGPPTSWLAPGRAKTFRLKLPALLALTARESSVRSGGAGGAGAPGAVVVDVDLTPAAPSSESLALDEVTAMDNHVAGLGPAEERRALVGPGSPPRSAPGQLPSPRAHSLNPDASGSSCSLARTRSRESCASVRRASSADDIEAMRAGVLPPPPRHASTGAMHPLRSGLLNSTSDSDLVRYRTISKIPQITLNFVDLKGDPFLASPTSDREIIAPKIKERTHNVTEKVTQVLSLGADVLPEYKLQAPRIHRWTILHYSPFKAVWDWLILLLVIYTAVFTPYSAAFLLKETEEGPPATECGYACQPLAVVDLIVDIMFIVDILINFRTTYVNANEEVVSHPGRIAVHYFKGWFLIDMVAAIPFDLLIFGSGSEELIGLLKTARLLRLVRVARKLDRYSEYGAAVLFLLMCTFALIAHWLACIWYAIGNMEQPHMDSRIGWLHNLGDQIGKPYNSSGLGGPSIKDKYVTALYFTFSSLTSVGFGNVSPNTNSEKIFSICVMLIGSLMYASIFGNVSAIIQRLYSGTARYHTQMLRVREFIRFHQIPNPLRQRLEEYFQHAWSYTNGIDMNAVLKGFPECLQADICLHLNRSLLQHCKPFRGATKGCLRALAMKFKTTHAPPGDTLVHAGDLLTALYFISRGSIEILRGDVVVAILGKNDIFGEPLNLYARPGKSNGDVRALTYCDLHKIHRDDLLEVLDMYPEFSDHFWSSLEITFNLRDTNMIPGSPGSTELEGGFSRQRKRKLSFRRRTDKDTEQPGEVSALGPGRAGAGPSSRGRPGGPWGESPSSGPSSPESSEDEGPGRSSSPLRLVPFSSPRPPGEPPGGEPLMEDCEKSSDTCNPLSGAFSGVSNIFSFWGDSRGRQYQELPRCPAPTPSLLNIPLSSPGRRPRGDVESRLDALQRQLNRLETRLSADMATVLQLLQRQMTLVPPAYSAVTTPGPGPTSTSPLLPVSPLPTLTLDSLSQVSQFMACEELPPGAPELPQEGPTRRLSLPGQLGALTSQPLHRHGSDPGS

| SMILES | hERG current change (%, negative = inhibition) at 10uM [%] |
| --- | --- |
| Cc1ccc(C(=O)NC(C)c2ccc(-n3ccnc3)cc2)cc1 (centres unmarked) | -54 |
| COc1ccc2cc(CCNC(=O)c3ccc(Br)o3)c(=O)[nH]c2c1 | -9.51 |
| O=C(CC(C(=O)O)C1CCCO1)Nc1cccc(C(F)(F)F)c1 (centres unmarked) | 5.84 |
| c1ccc(Nc2nc(N3CCCCC3)nc(N3CCCCC3)n2)cc1 | -4.68 |
| COC(=O)Nc1ccc2c(c1)N(C(=O)CCN1CCOCC1)c1ccccc1S2.Cl | 2.68 |
| COc1ccc(NC(=O)N2C[C@@H]3C[C@@H](C2)c2cccc(=O)n2C3)cc1 | 7.74 |
| CNC(C)C#Cc1ccc2c(=O)c3c(OC)cccc3oc2c1 (centres unmarked) | 0.579 |
| Cc1cc2oc(=O)cc(CN3CCN(S(=O)(=O)/C=C/c4ccccc4)CC3)c2cc1C | 1.24 |
| CC(=O)Nc1ccccc1NC(=O)C/C(C)=N/NC(=O)c1ccccn1 | 16.1 |
| CCOc1ccc(C(=O)Nc2ccc(C(F)(F)F)n(C)c2=O)cc1 | 14.5 |
| CN(CCCC(=O)Nc1ccccc1)S(=O)(=O)c1ccc(Cl)cc1 | -47.9 |
| Cc1ccc(S(=O)(=O)NCC(=O)OCC(=O)c2ccc(Br)s2)cc1 | -52.7 |
| COc1ccc(N2CCN(C(=O)CCc3ccccc3)CC2)cc1 | -9.27 |
| CCN1C(=O)C(CC(=O)Nc2ccc(OC)cc2)N(CCCN2CCN(c3ccc(F)cc3)CC2)C1=S (centres unmarked) | -37.6 |
| Cc1c(NC(=O)c2cc3nc(-c4ccc(Cl)cc4)cc(C(F)(F)F)n3n2)c(=O)n(-c2ccccc2)n1C | -55.3 |
| CCOC(=O)Nc1ccc(C(=O)c2ccncc2)cc1 | 14.7 |
| Clc1ccc(OCCn2c(-c3ccco3)nc3ccccc32)cc1 | -26.7 |
| COc1ccccc1C1CC(c2ccc(Cl)cc2Cl)Nc2nc(N)nn21 (centres unmarked) | -44.7 |
| Cc1cccc(C)c1OCCCCN1CCCCC1.O=C(O)C(=O)O | -11.8 |
| O=C(NCCc1csc(-c2cccnc2)n1)c1ccc(Br)o1 | -10.9 |
| Cc1nc2c(C)cccc2c2c1CCN2c1ccccc1F | -62.4 |
| Cc1cc(NC(=O)CSc2nc3c(sc4ccccc43)c(=O)n2CCCN2CCOCC2)n[nH]1 | 2 |
| COc1ccc(N(CC(=O)NCc2cccc(OC)c2)S(=O)(=O)c2c(C)noc2C)cc1 | -41.1 |
| CC(NCc1ccccc1Cl)C(O)c1ccccc1.Cl (centres unmarked) | 4.31 |
| COc1ccc(CC(=O)Nc2ccc(-c3nnc(-c4ccc(C)cc4)o3)cc2)cc1 | 19.1 |
| CCCc1nc(SCC(=O)NNC(=O)C2CCCCC2)c2ccccc2n1 | -2.77 |
| COc1cccc(CC(=O)OCC(=O)NC2(C#N)CCCCC2)c1 | 16.5 |
| COc1ccc(-n2nc(C(=O)NCC(=O)Nc3ccccn3)c3ccccc3c2=O)cc1 | 10.6 |
| CCN(CC)C(=O)C1CCCN(c2ccc([N+](=O)[O-])cc2/C=N/NC(=O)c2cccc(O)c2)C1 (centres unmarked) | -16.9 |
